Results on 11 compounds are retold here after the supplement of paper PMC12297408.

The structures appear in SMILES notation. Values joined by “and” are separate entries in the source; they are usually repeats but may differ in a detail not shown here. Identical values can stand only once. A number with no mark means an inactive call.

The assay has as its system Plasmodium falciparum NF54/iGP1_RE9H ulg8 stage V gametocytes. The experiment in a line: gametocyte viability (luciferase signal relative to DMSO control) (% of DMSO control); higher = less gametocytocidal activity, active = 50 or less. The conditions noted are these: exposure time: 72 h. The method in brief:
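Compounds from 10 mM DMSO stocks were spotted at nanolitre scale into 96-well plates, and day-12 stage V NF54/iGP1_RE9Hulg8 gametocytes (~2.5% gametocytemia, 3% hematocrit; medium with 0.5% Albumax II) were added to reach 10 µM or 1 µM, one well per concentration. The plates were kept at 37 °C for 72 h. Luminescence was then read on an IVIS Lumina II after mixing 90 µl of culture with 10 µl D-luciferin (30 mg/ml). Viability values are relative to the plate's mean DMSO vehicle signal.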

As for `CO[C@H]1C[C@@H]2CC[C@@H](C)[C@@](O)(O2)C(=O)C(=O)N2CCCC[C@H]2C(=O)O[C@H]([C@H](C)C[C@@H]2CC[C@@H](O)[C@H](OC)C2)CC(=O)[C@H](C)/C=C(\C)[C@@H](O)[C@@H](OC)C(=O)[C@H](C)C[C@H](C)/C=C/C=C/C=C/1C` [Rapamycin (Sirolimus)], the gametocyte viability was 99.3 (concentration: 1 µM) and 79.7 (concentration: 10 µM).

Take `COC(=O)c1ccc2c(C(=Nc3ccc(N(C)C(=O)CN4CCN(C)CC4)cc3)c3ccccc3)c(O)[nH]c2c1` [BIBF1120 (Vargatef)]: the gametocyte viability (concentration: 1 µM) was 96 and the gametocyte viability (concentration: 10 µM) is 108.

On to `N#CC(C#N)=C(N)/C(C#N)=C/c1cc(O)c(O)c(O)c1`, for which the gametocyte viability by setting is: (concentration: 1 µM) 110; (concentration: 10 µM) 113.

With `C=CC(=O)N1CCC[C@@H](n2nc(-c3ccc(Oc4ccccc4)cc3)c3c(N)ncnc32)C1`, the gametocyte viability is 106 (concentration: 1 µM) and 104 (concentration: 10 µM).

As for `CO[C@H]1C[C@@H]2CC[C@@H](C)[C@@](O)(O2)C(=O)C(=O)N2CCCC[C@H]2C(=O)O[C@H]([C@H](C)C[C@@H]2CC[C@@H](OCCO)[C@H](OC)C2)CC(=O)[C@H](C)/C=C(\C)[C@@H](O)[C@@H](OC)C(=O)[C@H](C)C[C@H](C)/C=C/C=C/C=C/1C` [Everolimus (RAD001)], the gametocyte viability was 91 (concentration: 1 µM) and 94.2 (concentration: 10 µM).

As for `CC1(COc2ccc3c(c2)ncn3-c2ccc3cccc(N4CCC(N)CC4)c3n2)COC1`, the gametocyte viability reads like this: (concentration: 1 µM) 125; (concentration: 10 µM) 112.

In the case of `O=C1c2ccccc2-c2n[nH]c3cccc1c23`, the gametocyte viability is 95.3 and 98.9 (concentration: 1 µM); 90.5 and 106 (concentration: 10 µM).

Take `COc1ncc(-c2ccc3nccc(-c4ccnnc4)c3c2)cc1NS(=O)(=O)c1ccc(F)cc1F`: the gametocyte viability by setting is: (concentration: 1 µM) 100; (concentration: 10 µM) 103.

Regarding `CCCCCCCCCCCCCCCC(=O)OC(CC(=O)[O-])C[N+](C)(C)C` (racemic) [Palmitoyl-DL-carnitine], the gametocyte viability is 100 (concentration: 1 µM) and 108 (concentration: 10 µM).

`CNC(=O)c1cc(Oc2ccc(NC(=O)Nc3ccc(Cl)c(C(F)(F)F)c3)c(F)c2)ccn1` [Regorafenib (BAY 73-4506)]: the gametocyte viability is 95.1 (concentration: 1 µM) and 99.1 (concentration: 10 µM).

On to `CNCCNS(=O)(=O)c1cccc2cnccc12`, for which the gametocyte viability (concentration: 1 µM) is 104 and the gametocyte viability (concentration: 10 µM) is 108.
